# Assay outcomes (PubChem)
# Sampled rows, rich in hits. Any-hit rate of the full collection: about 27%.
# CYP2C9 act = activators of human CYP2C9 | P11712 | recombinant CYP2C9, luciferin-H conversion, luminescence; stronger effect = higher value; factor 1 = untreated enzyme, 0 = blocked | activation factor at 5 µM | hit rate 1.4% among 96,000 | AID 1024;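 active = activation factor of 2 or more for CYP2C9 at a 5 µM dose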
# sEH activator = increases human soluble epoxide hydrolase activity; activation, % at 2 µM; purified human sEH enzymatic activity, activator screen; P34913; AID 717; hit rate 0.04% among 91,000; in the data active = activation above about 37%
# Target sequence (P34913 whole entry, looked up): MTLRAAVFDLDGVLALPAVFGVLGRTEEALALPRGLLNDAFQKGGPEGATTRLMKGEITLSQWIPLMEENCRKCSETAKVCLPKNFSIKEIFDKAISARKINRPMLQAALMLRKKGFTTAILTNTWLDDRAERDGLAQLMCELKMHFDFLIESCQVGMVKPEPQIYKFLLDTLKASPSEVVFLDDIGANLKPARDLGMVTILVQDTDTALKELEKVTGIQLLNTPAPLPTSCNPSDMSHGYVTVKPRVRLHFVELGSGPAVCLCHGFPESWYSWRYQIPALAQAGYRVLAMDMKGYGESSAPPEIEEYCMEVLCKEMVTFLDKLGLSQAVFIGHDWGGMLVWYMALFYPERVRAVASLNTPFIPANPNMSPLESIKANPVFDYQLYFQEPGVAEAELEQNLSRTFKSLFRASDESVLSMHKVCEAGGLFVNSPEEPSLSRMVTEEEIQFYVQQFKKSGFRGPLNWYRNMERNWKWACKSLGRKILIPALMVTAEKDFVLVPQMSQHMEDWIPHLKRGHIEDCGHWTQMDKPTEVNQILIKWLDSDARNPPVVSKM
# CYP2C19 inhib = blocks human cytochrome P450 2C19. P33261. CYP2C19 Supersomes, luciferin-H EGE luminescence, 30 min. inhibition, % at 5 µM. hit rate 21% among 96,000. AID 778;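 active = CYP2C19 inhibition above a set limit at 5 µM in the primary screen, cut at about 50% in these data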
# CYP2C19 act = activators of human cytochrome P450 2C19; P33261; recombinant CYP2C19, luciferin-H EGE luminescence; stronger effect = higher value; 0 = fully inhibited enzyme, 1 = untreated enzyme; activation factor at 5 µM; 96,000 tested, under 10 active; AID 1025;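 active = activation factor of at least 2 at 5 µM in the primary screen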
# sEH inh = blocks human soluble epoxide hydrolase activity; hit rate 0.34% among 91,000; P34913; inhibition, % at 2 µM; recombinant human sEH enzymatic activity assay; in the data active = inhibition above about 80%
# CYP2C9 inhib = inhibitors of human CYP2C9; CYP2C9 Supersomes, luciferin-H conversion, luminescence; inhibition, % at 5 µM; AID 777; hit rate 20% among 96,000; P11712;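 active = blocking of liver enzyme CYP2C9 beyond about 50% at 5 µM, limit read from the data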
# Hits are given with their value; 0 = inactive; - = no result given.
SMILES,CYP2C9 act,sEH activator,CYP2C19 inhib,CYP2C19 act,sEH inh,CYP2C9 inhib
CCN1CCN(S(=O)(=O)c2ccc3c(c2)OCCO3)CC1,0,0,0,0,0,0
COc1cc(S(=O)(=O)Nc2cccnc2)ccc1F,0,0,0,0,0,0
COc1ccc2[nH]c(=O)c(CN(Cc3nnnn3Cc3ccco3)C3CCCCC3)cc2c1,0,0,89,0,0,75
CCOC(=O)Cc1cnc(NC(=O)NC(C(=O)OCC)(c2ccccc2)C(F)(F)F)s1 (centres undefined),0,0,53,0,0,0
CCN(CC)CCCN1C(=O)C(=O)/C(=C(/O)c2cnn(-c3ccccc3)c2C)C1c1ccncc1 (centres undefined),-,0,-,-,0,-
Cc1[nH]n(-c2ccccc2)c(=O)c1/C=N/Nc1nncc(-c2ccccc2)n1,0,0,59,0,0,82
O=S(=O)(NCCc1ccccn1)c1ccc(F)c(F)c1,0,-,84.9,0,-,0
O=C(Oc1ccc2c(c1)OCC2=O)c1ccccc1,0,0,0,0,0,0
CCCNC(=O)Nc1ccc2c(c1)N(C)C(=O)c1ccccc1S2,0,0,0,0,0,78.9
CCOC(=O)C1CCN(S(=O)(=O)c2ccc(OCC)cc2)CC1,0,0,94.3,0,0,0
CC(=O)NS(=O)(=O)c1ccc(NC(=O)C(Sc2ccccc2)c2ccccc2)cc1 (centres undefined),0,0,0,0,0,0
COC(=O)CCCCCCCCC(=O)Nc1nc2ccccc2s1,0,0,63,0,0,82
CCOc1ccc(OCC(=O)c2c(O)c3ccccc3oc2=O)cc1,0,0,0,0,0,90.9
C=CCN(CC=C)C(=O)Cc1ccc(F)cc1,0,0,0,0,0,0
Cc1nc(NCCc2ccccc2F)c(C#N)c(C)c1[N+](=O)[O-],0,0,0,0,0,68
CCc1ccccc1S(=O)(=O)Cc1ccc(C(=O)N2CCN(c3ccccc3OC)CC2)o1,0,0,91.3,0,0,95.8
C=CCSc1nnc2n(-c3ccccc3OC)c(=O)c3c4c(sc3n12)CCC4,0,-,0,0,-,0
COc1ccc(CCNC(=O)CSc2nnc(CNC(=O)c3ccco3)o2)cc1OC,0,0,0,0,0,0
Cc1ccc(Cn2ccc(NC(=O)c3cc(-c4ccc(Cl)cc4)on3)n2)cc1,0,-,0,0,-,0
COc1ccc(CCNC(=O)c2cnccn2)cc1,0,0,53.3,0,0,0
O=C(O)CC(c1cccc(Cl)c1)n1cccc1 (centres undefined),0,0,0,0,0,0
Cn1cc(Cl)c(C(=O)NC2CCCCCC2)n1,0,0,67,0,0,0
COC(=O)CSc1nc(-c2ccccc2)c2c(c1C#N)CCCC2,0,0,97,0,0,69
Cc1nc(-c2cccc(S(=O)(=O)N3CC(C)OC(C)C3)c2)cs1 (centres undefined),0,0,77.1,0,0,0
O=C(c1ccccc1F)N1CCc2ccccc21,3.5,0,62,0,0,0
SMILES,CYP2C9 act,sEH activator,CYP2C19 inhib,CYP2C19 act,sEH inh,CYP2C9 inhib
Cc1cccc(NC(=S)NC2CC3CCCC(C2)N3Cc2cccs2)c1C (centres undefined),0,0,0,0,0,0
COC(=O)c1cn(CCOc2ccccc2F)c2ccccc12,0,0,97.7,0,0,99.4
COc1ccc(OCC(=O)NC2CC(C)(C)NC(C)(C)C2)cc1,0,-,0,0,-,0
N#CC1=C(SCC(=O)NC2CCCCC2)NC(=O)CC1c1ccco1 (centres undefined),0,0,72,0,0,59
CCOC(=O)CC(C#N)c1c[nH]c2ccccc12 (centres undefined),0,0,70,0,0,0
CCCCCCn1c(CN2CCCCC2CC)nc2c1c(=O)n(C)c(=O)n2C (centres undefined),0,-,0,0,-,0
